Results on 34 compounds are retold here after PubChem BioAssay (Tox21).

Records with an inconclusive call do not appear. The source made the active and inactive calls. Unless noted, the call rests on the fitted dose curve; in most records, active means well fitted curve in the direction sought with a large enough effect in the repeat runs; inconclusive means weak or mixed curves; inactive means no such curve, though single readings can be large; an effect the other way counts as inactive or inconclusive.

Assay [1] in a line: qHTS assay to identify small molecule agonists of the peroxisome proliferator-activated receptor delta (PPARd) signaling pathway - cell viability counter screen (AID 743211). Further: nearly all actives have a fitted effect of over 55% in size. A digest of the protocol:
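Viability was measured as CellTiter-Glo luminescence (30 min, room temperature) in the same wells as the beta-lactamase readout. GeneBLAzer PPARd UAS-bla HEK293H cells received compound after 5 h plating and were incubated 17 h at 37 C.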

Assay [2] can be described thus: qHTS assay to identify small molecule antagonists of the peroxisome proliferator-activated receptor delta (PPARd) signaling pathway - cell viability counter screen (AID 743213). Further: nearly all actives have a fitted effect of over 50% in size. An outline of the steps:
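Luminescence from CellTiter-Glo, added after the bla read and incubated 30 min at room temperature, gives viability of HEK293H PPARd-bla cells exposed to compounds for 17 h at 37 C with 300 nM L165041.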
Background: In qHTS, concentration-response curves come from the screen itself.

Assay [3] is described as follows: qHTS assay to identify small molecule agonists of the farnesoid-X-receptor (FXR) signaling pathway - cell viability counter screen (AID 743218). Further: nearly all actives have a fitted effect of over 45% in size. An outline of the steps:
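Readout: CellTiter-Glo luminescence, 30 min RT, multiplexed after the FXR-bla FRET reading. HEK 293T FXR-UAS-bla cells received compound 5 h post-plating and were incubated 16 h at 37 C.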

Assay [4] in a line: qHTS assay to identify small molecule antagonists of the farnesoid-X-receptor (FXR) signaling pathway - cell viability counter screen (AID 743221; active means well fitted cell-killing curve with a large enough effect in the repeat runs, not every such curve was filed as active; further: nearly all actives have a fitted effect of over 50% in size). An outline of the steps:
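Cytotoxicity counter screen run in the FXR-bla reporter wells: HEK 293T cells exposed to compound with 50 uM (final) chenodeoxycholic acid for 16 h, 37 C, then viability measured by CellTiter-Glo luminescence after 30 min, room temperature.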

Assay [5] addresses Vitamin D3 receptor (Homo sapiens) (UniProt P11473). The assay can be described thus: qHTS assay to identify small molecule agonists of the vitamin D receptor (VDR) signaling pathway (AID 743222; calls by dose curve). A digest of the protocol: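 Following 4 h attachment at 37C, VDR-bla cells (2,000 per well) received DMSO-dissolved compounds or controls. After 16 h incubation, LiveBLAzer B/G FRET substrate was added and fluorescence read 2 h later at room temperature.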

Assay [6] has the same target. Description: qHTS assay to identify small molecule antagonists of the vitamin D receptor (VDR) signaling pathway (AID 743223; active means well fitted inhibition curve with a large enough effect in the signal ratio in the repeat runs, not every such curve was filed as active; the % refers to the signal ratio). An outline of the steps: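 Antagonist mode: compound added to VDR-bla cells alongside agonist 1alpha,25-dihydroxyvitamin D3 (3 nM final), incubation 16 h at 37C. Read-out is LiveBLAzer FRET fluorescence, 2 h at room temperature.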
The target of assay [7] is Peroxisome proliferator-activated receptor delta (Homo sapiens) (UniProt Q03181). The assay can be described thus: qHTS assay to identify small molecule antagonists of the peroxisome proliferator-activated receptor delta (PPARd) signaling pathway (AID 743215; active means well fitted inhibition curve with a large enough effect in the signal ratio in the repeat runs, not every such curve was filed as active; the % refers to the signal ratio;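 further: cells stimulated with agonist L165041 at 300 nM final during compound exposure; series mostly up to about 62 µM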). A digest of the protocol:
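Fluorescence from cleaved LiveBLAzer B/G FRET substrate (2 h, room temperature) reports PPARd-driven beta-lactamase in HEK293H UAS-bla cells. Cells had been treated 17 h at 37 C with compound plus 300 nM final L165041.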

Assay [8] has the same target. The assay can be described thus: qHTS assay to identify small molecule agonists of the peroxisome proliferator-activated receptor delta (PPARd) signaling pathway (AID 743212; calls by dose curve). An outline of the steps: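 Tox21 library screened in GeneBLAzer PPARd UAS-bla HEK293H cells. After compound treatment at 37 C, a FRET-based beta-lactamase substrate was applied for 2 h and fluorescence recorded.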

For assay [9], the target named is Bile acid receptor (Homo sapiens) (UniProt Q96RI1). The assay can be described thus: qHTS assay to identify small molecule antagonists of the farnesoid-X-receptor (FXR) signaling pathway (AID 743217; active means well fitted inhibition curve with a large enough effect in the signal ratio in the repeat runs, not every such curve was filed as active; the % refers to the signal ratio). An outline of the steps: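 FRET fluorescence after 2 h room-temperature LiveBLAzer loading gives the readout. Prior step: FXR-bla HEK 293T cells, seeded and incubated 5 h, received test compounds plus 50 uM final CDCA for 16 h at 37 °C.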
Chain of Bile acid receptor (Homo sapiens) (Q96RI1 whole entry, looked up): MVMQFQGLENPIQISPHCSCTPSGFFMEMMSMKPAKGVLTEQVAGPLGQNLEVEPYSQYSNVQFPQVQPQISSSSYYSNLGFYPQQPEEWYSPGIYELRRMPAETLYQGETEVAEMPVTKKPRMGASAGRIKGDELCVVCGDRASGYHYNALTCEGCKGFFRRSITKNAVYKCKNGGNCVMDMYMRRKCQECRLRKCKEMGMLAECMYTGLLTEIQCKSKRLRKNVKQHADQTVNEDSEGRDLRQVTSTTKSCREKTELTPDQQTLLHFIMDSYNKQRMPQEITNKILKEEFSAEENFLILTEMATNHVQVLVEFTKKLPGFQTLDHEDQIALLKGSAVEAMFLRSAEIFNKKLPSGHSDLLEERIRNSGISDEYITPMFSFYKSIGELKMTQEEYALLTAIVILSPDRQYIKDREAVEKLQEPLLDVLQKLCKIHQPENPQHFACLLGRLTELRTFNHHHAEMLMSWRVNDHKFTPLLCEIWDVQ

Assay [10] has the same target. Description: qHTS assay to identify small molecule agonists of the farnesoid-X-receptor (FXR) signaling pathway (AID 743220; active means well fitted activation curve with a large enough effect in the signal ratio in the repeat runs, not every such curve was filed as active; the % refers to the signal ratio; further: potency means the concentration at half of the fitted maximal effect). An outline of the steps: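 FXR-UAS-bla HEK 293T cells carrying a UAS-driven beta-lactamase reporter were plated for 5 h at 37C/5% CO2, then exposed to DMSO-dissolved Tox21 10K compounds for 16 h at 37C. A LiveBLAzer B/G FRET substrate was loaded for 2 h at room temperature before fluorescence reading.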

Chain of Vitamin D3 receptor (Homo sapiens) (P11473 whole entry, looked up): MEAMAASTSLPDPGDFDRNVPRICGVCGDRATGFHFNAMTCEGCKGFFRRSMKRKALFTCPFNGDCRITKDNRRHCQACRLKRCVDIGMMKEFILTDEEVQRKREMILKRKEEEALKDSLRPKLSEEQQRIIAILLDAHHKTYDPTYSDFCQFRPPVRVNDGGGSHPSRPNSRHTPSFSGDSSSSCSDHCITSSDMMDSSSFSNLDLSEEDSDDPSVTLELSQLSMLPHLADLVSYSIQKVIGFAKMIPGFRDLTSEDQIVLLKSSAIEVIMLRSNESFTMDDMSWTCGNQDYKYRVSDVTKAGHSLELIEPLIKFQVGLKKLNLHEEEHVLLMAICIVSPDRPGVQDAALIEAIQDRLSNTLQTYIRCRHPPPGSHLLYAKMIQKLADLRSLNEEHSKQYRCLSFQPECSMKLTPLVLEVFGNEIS
Chain of Peroxisome proliferator-activated receptor delta (Homo sapiens) (Q03181 whole entry, looked up): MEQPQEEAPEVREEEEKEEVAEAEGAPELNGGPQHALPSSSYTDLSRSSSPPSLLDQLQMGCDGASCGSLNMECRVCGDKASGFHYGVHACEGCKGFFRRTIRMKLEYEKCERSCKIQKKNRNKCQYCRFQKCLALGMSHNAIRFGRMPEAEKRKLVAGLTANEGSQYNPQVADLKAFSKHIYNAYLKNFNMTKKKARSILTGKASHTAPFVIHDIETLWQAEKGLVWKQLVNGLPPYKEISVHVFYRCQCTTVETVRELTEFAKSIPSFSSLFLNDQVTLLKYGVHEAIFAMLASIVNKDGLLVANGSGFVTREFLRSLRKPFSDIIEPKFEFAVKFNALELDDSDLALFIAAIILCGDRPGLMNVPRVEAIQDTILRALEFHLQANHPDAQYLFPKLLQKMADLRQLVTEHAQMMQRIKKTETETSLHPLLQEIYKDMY

Take `N[C@@H](CCC(=O)N[C@@H](CS)C(=O)NCC(=O)O)C(=O)O`: the outcome in assay [1], in [2], in [4], in [5] and in assay [6] was inactive. Besides, in assay [3], the Potency entry is “inactive”.

For the compound `CC(=O)/C=C/C1C(C)=CCC(C)C1(C)C` (configuration not stated), the compound was classed as inactive in [1], in assay [7], in assay [4], in assay [5] and in assay [6]. Besides, the Potency entry in [3] was “inactive”.

Regarding `O=C(NCCN1CCOCC1)c1ccc(Cl)cc1`, the outcome in assay [8], in assay [2], in assay [7], in assay [4], in [5] and in [6] was inactive. The Potency result in assay [9] is “inactive”.

As for `CC(=O)NCc1c(I)c(NC(C)=O)c(I)c(C(=O)O)c1I`, the result in assay [1], in [4] and in [5] was inactive.

Consider `CN(CCOc1ccc(NS(C)(=O)=O)cc1)CCc1ccc(NS(C)(=O)=O)cc1`, for which the compound was called inactive in [8], in assay [2], in [7] and in assay [4]. Besides, the Potency entry in assay [9] and in [10] was “inactive” each time.

`O=S(=O)(O)c1cc(O)c2ccc(Nc3ccccc3)cc2c1`: the compound was called inactive in [1], in [4] and in assay [6].

For `O=C(/N=N/C(=O)OCc1ccccc1)OCc1ccccc1`, the outcome in [8], in assay [2], in assay [7] and in assay [4] was inactive. The Potency entry in assay [3] was “inactive”.

For `On1nnc2ccccc21`, the compound was called inactive in assay [1], in assay [5] and in [6].

`COC(=O)c1ccccc1C(=O)c1ccc(OCCN2CCCCC2)cc1`: the compound was called inactive in assay [8], in assay [2], in assay [7], in [4] and in [6]. In addition, the Potency entry in assay [9] and in [10] was “inactive” throughout.

For `CN(C)C(=O)CNC(=O)Cc1ccccc1`, the compound was called inactive in assay [1], in [4] and in assay [5].

On to `CCOCCOCCOCC`, for which the result in [1], in assay [2], in assay [4], in [5] and in assay [6] was inactive. Moreover, the Potency entry in [3] was “inactive”.

As for `O=C1CC(c2ccc(Cl)cc2)CC(=O)N1`, the compound was called inactive in [1], in assay [7], in assay [4], in assay [5] and in assay [6]. In addition, the Potency entry in assay [9] and in [10] was “inactive” each time.

As for `CCOc1cc([N+](=O)[O-])c(OCC)cc1N1CCOCC1`, the outcome in assay [1], in [2], in assay [4], in assay [5] and in [6] was inactive. In addition, in [3], the Potency result was “inactive”.

With `O=Cc1ccc(Cl)c(Cl)c1`, the call in assay [1], in assay [7], in [4] and in assay [6] was inactive.

In the case of `CN1C(C)(C)CCCC1(C)C`, the compound was called inactive in assay [1], in assay [7], in assay [4] and in assay [5]. Besides, the Potency entry in assay [9], in assay [3] and in assay [10] was “inactive” each time.

`C[Si](C)(C)C`: the compound was classed as inactive in assay [1], in [7], in assay [4], in [5] and in [6].

`CC(S)C(=O)NCC(=O)O` (configuration not stated): the result in assay [1], in assay [2], in [4], in [5] and in assay [6] was inactive. Besides, the Potency result in [3] was “inactive”.

Take `Cc1cccc(C)c1NC(=O)c1ccccc1C(=O)O`: the compound was classed as inactive in [1], in assay [2], in assay [4] and in [6].

On to `CC/C=C\CC1=C(C)CCC1=O`, for which the compound was classed as inactive in assay [1], in assay [2], in assay [4], in assay [5] and in assay [6]. For the same compound, the Potency result in assay [3] was “inactive”.

With `CC(=C(CCOC(=O)C(C)C)SSC(CCOC(=O)C(C)C)=C(C)N(C=O)Cc1cnc(C)nc1N)N(C=O)Cc1cnc(C)nc1N`, the call in [1], in assay [7], in assay [4], in [5] and in assay [6] was inactive. Further, the Potency entry in assay [9], in [3] and in [10] was “inactive” in each case.

Consider `CCCCCCCCCCCCCC`, for which the compound was classed as inactive in assay [1], in [4] and in assay [6].

On to `C=C(C)C(=O)OCc1ccccc1`, for which the result in assay [1], in [4], in assay [5] and in assay [6] was inactive. The Potency entry in assay [9], in [3] and in assay [10] was “inactive” in each case.

On to `Brc1ccc(-c2ccccc2)cc1`, for which the outcome in [1], in assay [2], in assay [4], in assay [5] and in assay [6] was inactive. In assay [3], the Potency entry is “inactive”.

For `BrCc1cccc(Oc2ccccc2)c1`, the outcome in assay [1], in [7], in assay [4], in assay [5] and in assay [6] was inactive. In assay [3], the Potency result is “inactive”.

Regarding `CCCOC(OCCC)OCCC`, the compound was called inactive in assay [1], in assay [7], in [4], in [5] and in [6]. Also, the Potency result in assay [9], in assay [3] and in assay [10] was “inactive” in each case.

`C=C(C)C(=O)OCCNC(C)(C)C`: the outcome in [1], in assay [2], in assay [4] and in assay [6] was inactive. The Potency entry in [3] was “inactive”.

Turning to `COC(=O)CCc1ccc(OCC(O)CNC(C)C)cc1` (configuration not stated), the outcome in assay [1], in [2], in assay [4] and in assay [6] was inactive. In assay [3], the Potency entry was “inactive”.

For the compound `NCCN1CCOCC1`, the result in [1], in assay [4] and in [5] was inactive.

In the case of `CC(C)NCC(O)COc1ccc(COCCOC(C)C)cc1` (configuration not stated), the compound was called inactive in assay [1], in assay [7], in [4] and in assay [5]. For the same compound, the Potency result in [9] and in assay [10] was “inactive” throughout.

In the case of `Cc1cc(C(C)(C)C)c(O)c(C)c1CC1=NCCN1`, the call in assay [8], in assay [2] and in assay [4] was inactive. Moreover, the Potency entry in [3] was “inactive”.

`COc1ccc2c(c1)C(=O)N(CCc1ccc(S(=O)(=O)NC(=O)NC3CCCCC3)cc1)C(=O)C2(C)C`: the result in [8], in assay [2], in [7], in [4] and in [6] was inactive. For the same compound, the Potency in assay [10] is 26.6 µM (active).

As for `O=C(Nc1ccc(Cl)c(Cl)c1)C1CC1`, the compound was called inactive in assay [8], in assay [7], in assay [4] and in [6]. Further, in [3], the Potency result was “inactive”.

As to `CCCCOC(=O)c1ccccc1`, the result in [7], in assay [4], in assay [5] and in [6] was inactive.

For `Cc1ccc(S(=O)(=O)O)c(C)c1`, the compound was classed as inactive in [8], in assay [7], in [4], in assay [5] and in [6]. The Potency entry in [3] is “inactive”.
